Consider five molecules from PubChem BioAssay.

SMILES strings stand for the structures. Calls of active or inactive are those of the source.

A short description of assay [1]: small molecules captured by biotinylated probe aFSTL3 – biochemical, small-molecule microarray, fluorescence 635/667, stem cell growth factor project, primary screen (AID 1064).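 Also: measures binding of the biotinylated anti-FSTL3 antibody to printed compounds.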 The following applies: higher = more signal.
A short description of assay [2]: binders from COS7 lysate, DM2A8 probe, primary screen, torsin A project, cell lysate, small-molecule microarray, fluorescence 635/667 (AID 1065). The following applies: higher = more signal, COS7 lysate expressing mutant human TOR1A.
Assay [3] in a line: small molecules captured by biotinylated probe aFGF2 – biochemical, small-molecule microarray, fluorescence 635/667, stem cell growth factor project, primary screen (AID 1067).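 Also: measures binding of biotinylated aFGF2 protein to printed compounds on slides; z-score merges feature fluorescence and signal-to-noise across triplicate slides.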 The settings on record: higher = more signal.
The nature of assay [4]: small molecules captured by biotinylated probe aFGF10 – biochemical, small-molecule microarray, fluorescence 635/667, stem cell growth factor project, primary screen (AID 1071).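 Also: score merges 667 nm spot intensity and signal to noise from triplicate slides.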 The settings on record: higher = more signal.
Assay [5] concerns the target Neurogenic locus notch homolog protein 2 (Homo sapiens) (UniProt Q04721). Description: small molecules binding Notch2 protein – biochemical, small-molecule microarray, 635 nm fluorescence, stem cell growth factors, primary screen (AID 1073). The settings on record: higher = more signal.
Assay [6] addresses Pro-neuregulin-1, membrane-bound isoform (Homo sapiens) (UniProt Q02297). Description: small molecules binding neuregulin-1 protein – biochemical, small-molecule microarray, fluorescence 635/667, psychiatric disease protein project, primary screen (AID 1075).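 Also: score combines 667 nm spot fluorescence with signal to noise.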 The following applies: NRG1 binding, 635 nm fluorescence, higher = more signal.
The test system of assay [7] is Neuregulin-1 EGF-like domain. Description: small molecules binding NRG1 EGF domain – biochemical, small-molecule microarray, 635 nm fluorescence, primary screen (AID 1081).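 Also: binding of the protein to compounds printed on small-molecule microarray slides.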 The following applies: higher = more signal.
Assay [8] can be described thus: FRG1 expression reporter modulators in myotubes – cell-based, C2C12 myotubes, firefly/Renilla luciferase, luminescence, FRG1 inhibition for FSHD, primary screen (AID 1084). The following applies: FRG1 promoter luciferase, higher = more signal, called active from +8 up or from −8 down.
Assay [9] can be described thus: small molecules captured by biotinylated probe aFST – biochemical, small-molecule microarray, fluorescence 635/667, stem cell growth factor project, primary screen (AID 1086).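 Also: score merges 667 nm fluorescence with signal-to-noise of each printed compound spot.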 The following applies: higher = more signal.
A short description of assay [10]: binders of probe aHhip on microarray, primary screen, stem cell growth factor project, biochemical, small-molecule microarray, fluorescence 635/667 (AID 1087).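 Also: score merges spot fluorescence at 667nm with spot signal to noise ratio.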 The settings on record: higher = more signal.
Assay [11] concerns PRMT1 (protein arginine N-methyltransferase 1). Description: small molecules binding arginine methyltransferase PRMT1 – biochemical, small-molecule microarray, 635 nm fluorescence, primary screen (AID 1088).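 Also: binding of Prmt1 protein to compounds spotted on small-molecule microarray slides.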 The settings on record: higher = more signal.
The nature of assay [12]: growth effects on S. cerevisiae YJM789 – YJM789 clinical isolate, OD600, 24 h, basal, primary screen (AID 1089).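 Also: growth of clinical yeast isolate S. cerevisiae YJM 789 seeded 1000 cells per well; test concentration not given here.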 The following applies: higher = more signal, called active from +8 up or from −8 down.
Assay [13] in a line: S. pombe growth modifiers, basal conditions – strain 972, OD600, 24 h, no modulator, primary screen (AID 1090).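 Also: basal condition with compound alone and no growth modifier present; test concentration not given here.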 The settings on record: S. pombe 972 growth, higher = more signal, called active from +8 up or from −8 down.
A short description of assay [14]: budding yeast growth modifiers under rapamycin – strain BY4716, OD600, 96 h, primary screen (AID 1091). Also: test concentration not given here. The following applies: S. cerevisiae BY4716 + rapamycin, higher = more signal, called active from +8 up or from −8 down.
The target in assay [15] is Torsin-1A-interacting protein 2 (Homo sapiens) (UniProt Q8NFQ8). Description: small molecules binding lysate-expressed LULL1 – cell lysate, human LULL1 lysate, 635/667 nm fluorescence, primary screen (AID 1092).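 Also: probe is lysate of COS7 cells overexpressing human LULL1; score merges per-feature 667 nm fluorescence with signal-to-noise.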 The settings on record: small-molecule microarray, hLULL1 lysate binding, 635 nm fluorescence; higher = more signal.
Assay [16] can be described thus: optical density change of DRC41 E. coli – strain DRC41, OD650, 24 h, E. coli filamentation project, primary screen (AID 1093).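 Also: MC1000 strain lacking acrAB efflux and sulA so SOS filamentation is blocked; test concentration not given here.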 The following applies: E. coli DRC41 growth, higher = more signal, called active from +8 up or from −8 down.
A short description of assay [17]: probe aLefty2 binding to arrayed compounds – biochemical, biotinylated probe, 635/667 nm fluorescence, primary screen (AID 1094).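 Also: score merges spot fluorescence near 667 nm with spot signal-to-noise ratio.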 The following applies: small-molecule microarray, higher = more signal.
Assay [18] relates to Noggin (protein binding on small-molecule microarray). Description: small molecules binding Noggin protein – biochemical, 635/667 nm fluorescence, primary screen (AID 1095).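 Also: score merges 667 nm feature fluorescence with signal to noise over triplicate slides.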 The following applies: 635 nm fluorescence, higher = more signal.
Assay [19] addresses Neurogenic locus notch homolog protein 3 (Homo sapiens) (UniProt Q9UM47). Description: small molecules binding NOTCH3 protein – biochemical, 635/667 nm fluorescence, primary screen (AID 1096). The settings on record: small-molecule microarray, 635 nm fluorescence, higher = more signal.
A short description of assay [20]: probe aEGFR binding to arrayed compounds – biochemical, biotinylated probe, 635/667 nm fluorescence, primary screen (AID 1097).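 Also: probe is a biotinylated anti-EGFR antibody binding compounds printed on slides; score combines fluorescence near 667 nm and signal to noise of each spot.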 The following applies: small-molecule microarray, higher = more signal.

Chain of Neurogenic locus notch homolog protein 3 (Homo sapiens) (Q9UM47 whole entry, looked up): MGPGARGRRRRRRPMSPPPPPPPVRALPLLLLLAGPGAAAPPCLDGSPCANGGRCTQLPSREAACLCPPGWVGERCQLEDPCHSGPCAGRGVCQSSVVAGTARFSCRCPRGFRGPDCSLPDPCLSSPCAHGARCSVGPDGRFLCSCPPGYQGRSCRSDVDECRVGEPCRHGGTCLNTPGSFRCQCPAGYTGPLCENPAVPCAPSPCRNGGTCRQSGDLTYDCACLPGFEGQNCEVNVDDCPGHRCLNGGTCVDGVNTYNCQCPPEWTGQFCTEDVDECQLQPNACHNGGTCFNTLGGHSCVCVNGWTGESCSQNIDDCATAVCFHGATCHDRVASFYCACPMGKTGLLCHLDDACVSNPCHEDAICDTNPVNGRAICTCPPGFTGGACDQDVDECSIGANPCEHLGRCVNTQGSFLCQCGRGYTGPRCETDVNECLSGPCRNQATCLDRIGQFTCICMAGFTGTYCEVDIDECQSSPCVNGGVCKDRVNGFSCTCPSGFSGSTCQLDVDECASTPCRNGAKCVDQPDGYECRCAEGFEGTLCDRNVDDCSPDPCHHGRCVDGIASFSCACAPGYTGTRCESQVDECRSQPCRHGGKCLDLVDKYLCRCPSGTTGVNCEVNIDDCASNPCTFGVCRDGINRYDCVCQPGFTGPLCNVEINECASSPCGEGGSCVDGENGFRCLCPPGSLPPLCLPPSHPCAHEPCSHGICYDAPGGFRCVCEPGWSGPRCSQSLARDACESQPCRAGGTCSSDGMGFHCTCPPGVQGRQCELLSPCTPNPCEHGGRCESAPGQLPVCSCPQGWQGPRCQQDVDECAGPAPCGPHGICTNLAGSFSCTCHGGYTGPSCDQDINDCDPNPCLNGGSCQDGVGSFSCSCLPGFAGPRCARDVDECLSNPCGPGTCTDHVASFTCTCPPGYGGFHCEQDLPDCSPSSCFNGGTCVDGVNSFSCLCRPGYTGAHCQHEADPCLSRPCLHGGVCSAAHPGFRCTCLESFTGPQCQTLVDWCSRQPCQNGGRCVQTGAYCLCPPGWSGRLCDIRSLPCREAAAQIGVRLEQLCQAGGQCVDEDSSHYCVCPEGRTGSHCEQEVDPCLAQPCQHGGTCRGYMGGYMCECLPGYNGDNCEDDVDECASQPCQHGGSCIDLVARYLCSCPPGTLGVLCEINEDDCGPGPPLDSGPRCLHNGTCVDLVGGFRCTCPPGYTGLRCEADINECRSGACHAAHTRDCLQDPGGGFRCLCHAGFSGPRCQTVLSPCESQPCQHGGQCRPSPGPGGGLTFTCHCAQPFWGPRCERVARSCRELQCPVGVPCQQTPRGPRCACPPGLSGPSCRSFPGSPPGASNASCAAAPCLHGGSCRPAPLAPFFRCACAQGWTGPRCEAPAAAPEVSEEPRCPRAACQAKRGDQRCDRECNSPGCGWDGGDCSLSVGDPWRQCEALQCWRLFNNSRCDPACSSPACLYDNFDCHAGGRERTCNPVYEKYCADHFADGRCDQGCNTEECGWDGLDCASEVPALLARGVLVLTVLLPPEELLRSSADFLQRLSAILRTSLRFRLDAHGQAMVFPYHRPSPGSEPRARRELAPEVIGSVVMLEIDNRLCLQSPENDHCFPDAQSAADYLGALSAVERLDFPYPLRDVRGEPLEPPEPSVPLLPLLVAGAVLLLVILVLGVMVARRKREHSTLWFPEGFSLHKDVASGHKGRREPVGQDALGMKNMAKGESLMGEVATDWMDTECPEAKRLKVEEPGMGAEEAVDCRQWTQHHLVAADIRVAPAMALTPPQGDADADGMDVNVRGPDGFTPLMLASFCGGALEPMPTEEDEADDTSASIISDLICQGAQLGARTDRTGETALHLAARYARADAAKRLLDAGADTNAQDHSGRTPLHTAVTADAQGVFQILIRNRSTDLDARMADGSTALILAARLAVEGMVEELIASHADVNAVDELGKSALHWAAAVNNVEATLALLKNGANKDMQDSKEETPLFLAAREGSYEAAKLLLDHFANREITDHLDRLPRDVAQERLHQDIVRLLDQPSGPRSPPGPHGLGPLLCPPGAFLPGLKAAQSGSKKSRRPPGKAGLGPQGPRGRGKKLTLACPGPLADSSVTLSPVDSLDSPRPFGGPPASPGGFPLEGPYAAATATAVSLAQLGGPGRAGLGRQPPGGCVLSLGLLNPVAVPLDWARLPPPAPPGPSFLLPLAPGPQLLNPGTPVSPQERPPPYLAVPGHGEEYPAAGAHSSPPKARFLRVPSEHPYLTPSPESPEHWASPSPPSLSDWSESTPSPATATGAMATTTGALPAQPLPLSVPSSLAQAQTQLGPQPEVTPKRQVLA
Chain of Pro-neuregulin-1, membrane-bound isoform (Homo sapiens) (Q02297 whole entry, looked up, the tested form may be a part, canonical isoform): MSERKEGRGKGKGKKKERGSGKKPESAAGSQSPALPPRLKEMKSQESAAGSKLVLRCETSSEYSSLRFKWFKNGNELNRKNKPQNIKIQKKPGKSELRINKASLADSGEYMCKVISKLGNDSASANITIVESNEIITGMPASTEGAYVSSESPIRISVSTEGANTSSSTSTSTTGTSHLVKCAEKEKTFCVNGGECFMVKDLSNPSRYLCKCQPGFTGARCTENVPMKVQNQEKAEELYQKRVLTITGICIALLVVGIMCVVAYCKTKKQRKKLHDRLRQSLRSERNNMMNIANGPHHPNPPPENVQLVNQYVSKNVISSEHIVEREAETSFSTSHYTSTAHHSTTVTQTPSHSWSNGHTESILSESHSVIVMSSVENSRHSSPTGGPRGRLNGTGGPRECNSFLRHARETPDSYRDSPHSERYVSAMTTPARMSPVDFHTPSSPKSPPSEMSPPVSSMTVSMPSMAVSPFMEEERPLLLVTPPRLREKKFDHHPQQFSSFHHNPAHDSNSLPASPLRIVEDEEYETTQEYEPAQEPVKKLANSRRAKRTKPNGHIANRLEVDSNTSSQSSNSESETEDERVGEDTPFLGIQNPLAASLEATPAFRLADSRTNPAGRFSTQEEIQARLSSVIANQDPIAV
Chain of Torsin-1A-interacting protein 2 (Homo sapiens) (Q8NFQ8 whole entry, looked up): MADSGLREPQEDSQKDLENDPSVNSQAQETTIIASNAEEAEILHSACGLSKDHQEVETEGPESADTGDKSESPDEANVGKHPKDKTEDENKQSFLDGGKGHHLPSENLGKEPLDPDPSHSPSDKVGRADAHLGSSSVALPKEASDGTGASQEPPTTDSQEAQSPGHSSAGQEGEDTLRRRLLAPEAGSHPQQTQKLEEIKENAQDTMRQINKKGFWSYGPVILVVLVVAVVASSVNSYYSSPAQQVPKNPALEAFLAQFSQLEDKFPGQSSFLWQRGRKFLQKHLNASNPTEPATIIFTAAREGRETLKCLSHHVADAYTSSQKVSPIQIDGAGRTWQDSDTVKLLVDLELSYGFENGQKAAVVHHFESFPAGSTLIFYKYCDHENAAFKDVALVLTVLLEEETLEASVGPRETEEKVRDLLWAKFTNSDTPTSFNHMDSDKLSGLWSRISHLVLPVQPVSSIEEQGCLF

Turning to `COCCOC(=O)N1C(=O)[C@@]2(c3cc(C#CCNC(N)=O)ccc31)[C@H](c1ccc(OCCO)cc1)N1[C@H](c3ccccc3)[C@H](c3ccccc3)OC(=O)[C@H]1[C@@H]2C(=O)N1CCCCCCC1`, the composite z-score in assay [1] is 2.75; in assay [2], 0.0698; in assay [3], 0.128; in assay [4] it was 0.209; in [5], 0.315; in assay [6], -0.0446. In addition, the composite z-score was -0.116 in [7]; 1.46 in assay [9]; 0.167 in assay [10]; 0.844 in [11]; 0.789 in assay [15]; 1.09 in [17]. In addition, the composite z-score in assay [18] is 0.406; in assay [19] it was 0.555; in assay [20], 0.0199. Also, the z-score in assay [8] is -0.271 (inactive); in [12], 1.64 (inactive); in assay [13], 0.501 (inactive); in assay [14] it was 3.94 (inactive); in assay [16], 2.27 (inactive).
Regarding `O=C1C2C=CC(C(O)Cc3ccccc3)N(Nc3ccc([N+](=O)[O-])cc3)C2C(=O)N1c1ccccc1` (stereo not given), the composite z-score is 0.159 in [1]; -0.0657 in assay [2]; -0.06 in assay [3]; 0.699 in [4]; 1.15 in [5]; 1.83 in assay [6]. For the same molecule, the composite z-score in assay [7] was found to be 1.33; in assay [9] it was 0.638; in [10] it was 0.413; in [11], 0.623; in [15], 2.92; in assay [17], 0.232. In addition, the composite z-score was 0.278 in assay [18], 0.864 in assay [19] and 0.268 in assay [20]. Also, the z-score in assay [8] was 1.19 (inactive); in assay [12], -0.442 (inactive); in [13], 0.38 (inactive); in [14] it was 1.18 (inactive); in [16] it was -0.209 (inactive).
Take `COC(=O)C1=C(C)N(Cc2ccccc2)c2c(C(=O)OC)c(C(=O)OC)c(C(=O)OC)c(=O)n2[C@@H]1c1ccccc1`: the composite z-score is -0.274 in assay [1]; 0.657 in [2]; -0.0181 in assay [3]; 0.282 in assay [4]; 0.898 in [5]; 0.289 in assay [6]. Also, the composite z-score is 0.721 in [7]; 0.224 in assay [9]; -0.0994 in [10]; 0.269 in assay [11]; 0.309 in assay [15]; -0.195 in assay [17]. Moreover, the composite z-score in assay [18] is 0.433; in assay [19], 0.699; in [20], -0.065. In addition, the z-score was 0.365 (inactive) in assay [8]; -0.677 (inactive) in assay [12]; -1.75 (inactive) in assay [13]; -0.389 (inactive) in assay [14]; 0.535 (inactive) in assay [16].
Take `CO[C@H]1COC(=O)[C@H](Cc2ccccc2)NC(=O)CC=C[C@@H](C)[C@H](OC)COC(=O)CC=C[C@@H]1C`: the composite z-score in assay [1] is -0.453; in [2], 0.421; in assay [3] it was -0.0643; in assay [4] it was 0.324; in assay [5], -0.156; in [6], 0.131. Also, the composite z-score in assay [7] was 0.316; in assay [9] it was 0.244; in [10], -0.504; in assay [11], -0.141; in assay [15], 0.239; in assay [17], -0.152. Further, the figures for the composite z-score in assay [18], in assay [19] and in [20] were 0.344, 0.717 and 0.0875, respectively. In addition, the z-score in assay [8] is -0.244 (inactive); in assay [12], -0.39 (inactive); in assay [13], -1.44 (inactive); in assay [14], -0.617 (inactive); in [16], 0.296 (inactive).
Turning to `CO[C@H]1COC(=O)[C@H](C)NC(=O)CC=C[C@@H](C)[C@H](NS(=O)(=O)c2ccc(C)cc2)COC(=O)CC=C[C@@H]1C`, the composite z-score in assay [1] was -0.734; in assay [2], 1.84; in assay [3] it was -0.172; in assay [4], 0.0871; in assay [5] it was -0.543; in assay [6], -0.455. Further, the composite z-score in assay [7] was -0.775; in assay [9], 0.0005; in assay [10], -0.199; in [11], 0.0763; in assay [15] it was -0.876; in [17], -0.186. Further, the results for the composite z-score in assay [18], in assay [19] and in [20] were 0.678, -0.734 and -0.119, respectively. Also, the z-score in [8] was -1.27 (inactive); in [12], -0.733 (inactive); in assay [13] it was -0.635 (inactive); in [14] it was -1.1 (inactive); in assay [16], 0.119 (inactive).
